Screen size: about 190,000 compounds; about 1,600 (0.84%) were called active. This excerpt belongs to a sample that is enriched for actives. Values without a mark were called inactive.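 The calls were made as follows: active = inhibition above a set limit, derived from the sample mean plus 3 SD (cut at about 45% in these data); inconclusive = one replicate passes the limit while the other fails; inactive = the rest.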
assay: inhibitors of APP translation via 5'UTR reporter, primary screen, APP 5'UTR luciferase, SH-SY5Y cells (AID 1285); conditions: SH-SY5Y APP 5'UTR-luciferase reporter, luminescence; at 2 µM; hits give high values

| Structure (SMILES) | inhibition |
| --- | --- |
| CCN(CC)c1ccc(NC(=O)c2ccc(Cl)nc2)cc1 | 66.1% (active) |
| Clc1ccc(N/N=C/c2cccs2)nn1 | -17.2% |
| O=C(COc1cc(Cl)c(Cl)cc1Cl)NC(=O)NC1CCCC1 | 45.2% (active) |
| CCn1c(CNC(=O)c2ccco2)nnc1SCC(=O)Nc1cccc(F)c1 | -10% |
| Cc1nc2ccc(C(=O)O)cc2[nH]1 | 4.6% |
| O=C(CSc1ncn[nH]1)Nc1nsc(-c2ccccc2)n1 | -2.5% |
| COc1ccc(OC)c(Cc2nnc(CCC(=O)NC3CCCC3)o2)c1 | -10.4% |
| COc1ccc(CCNC(=O)CN(c2ccccc2)S(C)(=O)=O)cc1OC | -22.4% |
| O=C(Nc1ccccc1Cl)c1ccc2nsnc2c1 | -80.7% |
| Cc1[nH]c2ccccc2c1C(=O)COC(=O)C(C)C | -8.5% |
| Cc1ccc(-c2cc(=O)c3ccc(F)cc3[nH]2)cc1 | -29.4% |
| COc1ccc(CS(=O)/C(Cl)=C(/Cl)C(=O)Nc2ccc(OC)nc2)cc1 (stereo not given) | 94% (active) |
| Cc1cc(NC(=O)COC(=O)COc2ccc(Cl)cc2C)c([N+](=O)[O-])cc1C | 8.7% |
| O=C(Nc1ccnc(-c2ccncc2)n1)c1cccs1 | 5.8% |
| CN1CCCN(C(=O)C2CCCCC2)CC1 | 4.4% |
| Cc1ccc2c(c1)C(O)(CC(=O)c1cccc(-n3cccc3)c1)C(=O)N2 (stereo not given) | -4.6% |
| COc1cccc(/C(C)=N/Nc2ncc(Cl)cc2Cl)c1 | -24.9% |
| Cc1ccc(CCN2CC(C(=O)O)CC2=O)cc1 (stereo not given) | -6.2% |
| COc1cc(OC)cc(C(=O)N[C@H](C(=O)OCC(=O)NC(C)c2ccccc2)C(C)C)c1 (stereo not given in full) | 14.5% |
| CCN(CC)S(=O)(=O)c1ccc(N2CCCC2)c(NS(=O)(=O)c2cccs2)c1 | 7.7% |
| O=C(CSc1nnc(-c2cccnc2)n1CCc1ccccc1)NCc1ccccc1 | 4.7% |
| C/C(Cn1nnc2ccccc21)=N\OC(=O)c1cc(F)c(F)cc1Cl | -4.6% |
| Cc1ccc(NC(=O)OCc2cncs2)cc1 | -41.4% |
| COCCN(C(=S)Nc1ccccc1OC)C1CCN(C(C)C)CC1 | -3.7% |

| Structure (SMILES) | inhibition |
| --- | --- |
| COC(=O)CSc1nccc(-c2cccs2)n1 | 8.1% |
| COc1ccc(C(=O)Nc2ccccc2C(=O)N/N=C/c2ccccc2OC)cc1 | -8.9% |
| CCOc1c(Cl)cc(/C=N/O)cc1OC | -23.6% |
| CN(Cc1ccc2nsnc2c1)Cc1nc(Cc2cccc(F)c2)no1 | -3.3% |
| CN(C)c1ccc(Nc2c3c4c(cccc4n(C)c2=O)C(=O)c2ccccc2-3)cc1 | 55.2% (active) |
| C/C(=C\c1ccccc1)C1NC(=O)c2c(sc3c2CCCC3)N1 (stereo not given) | 14.6% |
| CCN(Cc1ccccc1)S(=O)(=O)c1cc(C(=O)O)ccc1OC | -51.9% |
| Cc1cc(C(=O)OCC(=O)NCc2ccco2)c(C)n1-c1ccccc1 | 60.8% (active) |
| COc1cc2nc(CN(C)Cc3ccc(F)cc3)[nH]c(=O)c2cc1OC | -10.3% |
| CSc1nc(N(C)NC(=O)c2cccc(C)c2)c2ccccc2n1 | 96.7% (active) |
| O=C1/C(=C\c2cccnc2)CN(Cc2ccccc2)C/C1=C\c1cccnc1 | 97.1% (active) |
| Cc1ccc(OCC(=O)N/N=C/c2ccncc2)cc1 | 0.8% |
| Cc1oc2c(c1C(=O)N1CCOCC1)C(=O)c1ccccc1C2=O | 2.1% |
| CC1(C)CC(=O)c2cnc3nc4ccccc4n3c2C1 | -8.9% |
| COC(=O)/C=C\C(=O)Nc1cccc([N+](=O)[O-])c1 | 65% (active) |
| COc1ccccc1OCCC(=O)OCC(=O)NC(=O)NC(C)(C)C | -5.5% |
| C=CCc1ccc(OCC(O)CN2CCN(Cc3ccccc3)CC2)c(OC)c1 (stereo not given) | -8.6% |
| CC(=O)Nc1ccc(S(=O)(=O)N2CCSCC2)cc1 | 11.7% |
| CCN(C(=O)CN1CCN(Cc2ccccc2)CC1)c1c(N)n(Cc2ccccc2)c(=O)[nH]c1=O | -17.3% |
| Cc1ccc(/C=N/NC(=O)C2=NNC(c3ccccc3)(c3ccccc3)C2)c(O)c1 | 73% (active) |
| CCN(CC)C(=O)CS(=O)CC(=O)Nc1cc(OCCOC)c(Cl)cc1Cl (stereo not given) | -14% |
| CCn1c(Cc2ccccc2)nnc1SCC(=O)Nc1ccccc1 | -1.3% |
| CCOc1cc(C(=O)N2CCc3cc(OC)c(OC)cc3C2)ccc1OC(F)F | 94.6% (active) |
| Nc1nnc(SCC(=O)OCc2ccc(Cl)c(Cl)c2)s1 | 86.8% (active) |

| Structure (SMILES) | inhibition |
| --- | --- |
| O=C(CCC(=O)c1cccs1)NC1CCCCCC1 | -18.6% |
| CC(=O)N1CC(C)c2scc(C)[n+]2-c2ccccc21 (stereo not given) | -17.2% |
| COc1ccc(C(=O)Nc2ccc(F)cc2F)cc1 | -131% |
| O=C(Cc1cccs1)N/N=C/c1ccc(OCc2ccccc2)cc1 | 5.4% |
| CN1CCC(OC(=O)COc2ccc(Cl)cc2Cl)CC1 | -5.1% |
| O=C(CN1CCN(S(=O)(=O)c2ccc(F)cc2)CC1)Nc1ccccc1F | -2% |
| COc1ccc(CCNC(=O)CC2SC(=Nc3cc(C)cc(C)c3)NC2=O)cc1OC (stereo not given) | 2.9% |
| CC(C)(C)NC(=O)NC(=O)COC(=O)CCC1CCCCC1 | 61.5% (active) |
| COc1ccc(NC(=O)/C(Cl)=C(/Cl)S(=O)Cc2ccc(C)cc2)cn1 (stereo not given) | 91.7% (active) |
| Nc1nonc1-c1nc2ccccc2n1Cc1ccc(F)cc1 | -0.7% |
| COc1ccc(-n2nnnc2-c2nc3ccccc3s2)cc1 | -237% |
| Cc1ccccc1NC(=S)Nc1cccc([N+](=O)[O-])c1 | 10.9% |
| COc1ccc(N2CCN(C(=O)c3ccc4c(Cl)c5c(nc4c3)CCCC5)CC2)cc1 | -5.5% |
| Cn1nnc(NC(=O)CSc2ncn[nH]2)n1 | 53.1% (active) |
| O=C(Nc1ccc2c(c1)OCO2)c1sc2cc(Cl)ccc2c1Cl | -85% |
| O=C(/C=C/c1ccc(N2CCOCC2)cc1)c1ccccc1 | -140% |
| CCOC(=O)N1CCN(C(=O)CSc2ccc(Cl)cc2)CC1 | 5% |
| COc1ccc(S(=O)(=O)N2CN(CCc3ccc(OC)c(OC)c3)c3nc4ccccc4nc32)cc1 | -3.7% |
| O=C(COc1ccccc1F)NC1CC1 | -9.1% |
| COc1cccc2c(N/N=C/c3ccco3)cc(C)nc12 | -4.8% |
| CCCOc1ccccc1C1CC(=O)Nc2cc3c(cc21)OCO3 (stereo not given) | 92.3% (active) |
| CCOc1ccc(NC(=O)COc2ccc(C(=O)NC3CCCc4ccccc43)cc2OC)cc1 (stereo not given) | -14.3% |
| CC(C)(C)NC(=O)NC(=O)COC(=O)C1(C)CC1(Cl)Cl (stereo not given) | 12.7% |
| COc1ccccc1OCCOc1ccc(/C=N/n2cnnc2)cc1 | 8.5% |

| Structure (SMILES) | inhibition |
| --- | --- |
| CCOC(=O)N1CCN(C(=O)COc2ccc(Br)cc2)CC1 | -13.6% |
| CCOc1ccc(CCNC(=O)C2=C(C)C(=O)OC23CCC(C)CC3)cc1OCC (stereo not given) | -9.6% |
| Cc1ccc(C(=O)NN(CCC#N)C2=NS(=O)(=O)c3ccccc32)cc1 | -1.1% |
| Cc1cc(-c2n[nH]c(=S)n2/N=C/C(Br)=C/c2ccccc2)n[nH]1 | 83.5% (active) |
| CC(C)c1nc2ccc(C(=O)O)cc2[nH]1 | -1.3% |
| COc1ccc(NC(=S)NCCNC(C)=O)cc1 | -0.5% |
| CCOc1cccc(-c2nnc3sc(COc4ccc(OC)cc4)nn23)c1 | -2.3% |
| CCCc1nc(SCC(=O)Nc2ccc(S(=O)(=O)N(C)C)cc2)c2ccccc2n1 | -11.7% |
| CCCOC(=O)c1[nH]c2c(c1C)C(=O)CC(c1cccs1)C2 (stereo not given) | 92% (active) |
| Cc1ccnc(NS(=O)(=O)c2ccc(NC(=O)c3ccc(S(=O)(=O)N4CCOCC4)cc3)cc2)n1 | 5.8% |
| Cc1cccc(N2CCN(c3ccc(C(N)=O)cc3[N+](=O)[O-])CC2)c1C | -15.7% |
| Clc1ccc(CN2CCN(/N=C/c3cccnc3)CC2)cc1 | -6.8% |
| O=C(CC1SC(=Nc2ccccc2F)N(CCN2CCOCC2)C1=O)Nc1ccc(F)cc1F (stereo not given) | -19.1% |
| CCOc1ncccc1C(=O)OCC(=O)NC1CC1 | 17% |
| O=C(Nc1ccccc1Cl)/C(Cl)=C(\Cl)S(=O)c1ccccc1 (stereo not given) | 93.8% (active) |
| Cc1ccccc1OCCOc1ccc([N+](=O)[O-])cc1/C=N/n1cnnc1 | 45.2% (active) |
| CC(=O)c1ccc(Oc2cc(C)nc(-n3nc(C)cc3C)n2)cc1 | 93.7% (active) |
| O=C(Cn1ncc(N2CCCC2)c(Br)c1=O)c1ccc(Cl)cc1 | -71.1% |
| Cc1nn(C)cc1/C=N/NC(=O)c1sc2ccccc2c1Cl | 55.6% (active) |
| OCCC1CN(Cc2ccc3nsnc3c2)CCN1C1CCCC1 (stereo not given) | -9.3% |
| Cc1ccc(C(=O)NC(C)c2ccccc2)cc1Br (stereo not given) | 25.6% |
| COc1cccc2c1OCC(CN1CCN(C3CCCCC3)C(CCO)C1)=C2 (stereo not given) | 10.6% |
| O=c1nc(N/N=C/c2ccco2)cn[nH]1 | 12.4% |
